The subject of assay [1] is Plasmodium falciparum Sir2 (PF13_0152, Sir2A). In words: Plasmodium falciparum Sir2A binding compounds – biochemical, small-molecule microarray, 635 nm fluorescence, primary screen (AID 1098).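 Note: score merges spot fluorescence intensity with its signal-to-noise ratio.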 Conditions: fluorescence 635 nm, higher = more signal.
A short description of assay [2]: probe aDKK1 binding to arrayed compounds – biochemical, biotinylated probe, 635/667 nm fluorescence, primary screen (AID 1099).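 Note: score merges 667nm spot fluorescence with signal to noise across triplicate slides.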 The conditions noted are these: small-molecule microarray, higher = more signal.
Assay [3] can be described thus: probe aCHRDL2 binding to arrayed compounds – biochemical, biotinylated probe, 635/667 nm fluorescence, primary screen (AID 1100). The conditions noted are these: small-molecule microarray, higher = more signal.
The nature of assay [4]: change in splice reporter luminescence, either direction, cell-based, HEK293, spliceosome inhibition project, primary screen (AID 1101).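 Note: HEK293 cells carrying a splicing-competent luciferase reporter gene; test concentration not given here.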 The conditions noted are these: HEK293 splicing luciferase reporter, 24 h, higher = more signal, called active from +8 up or from −8 down. On the technique in general: A reporter such as luciferase makes a cellular process visible.
Assay [5] deals with Fibroblast growth factor 10 (Homo sapiens) (UniProt O15520). In words: compounds binding fibroblast growth factor 10 – biochemical, small-molecule microarray, 635 nm fluorescence, primary screen (AID 1102). Conditions: FGF10 binding, fluorescence 635 nm, higher = more signal.
Sequence of Fibroblast growth factor 10 (Homo sapiens) (O15520 whole entry, looked up): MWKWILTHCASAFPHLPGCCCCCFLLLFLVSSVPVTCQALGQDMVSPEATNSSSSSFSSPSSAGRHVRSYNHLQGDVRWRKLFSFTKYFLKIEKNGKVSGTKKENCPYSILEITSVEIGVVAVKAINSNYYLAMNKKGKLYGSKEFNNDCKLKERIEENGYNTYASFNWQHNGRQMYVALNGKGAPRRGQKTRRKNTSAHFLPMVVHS
The test system of assay [6] is glycogen synthase kinase-3 (GSK3A per assay name; protocol says GSK3B). In words: compounds binding glycogen synthase kinase-3 – biochemical, small-molecule microarray, 635 nm fluorescence, GSK3A, primary screen (AID 1103). Note: the record names both GSK3A and GSK3B. Conditions: fluorescence 635 nm, higher = more signal.
Assay [7] addresses Epidermal growth factor receptor (Homo sapiens) (UniProt P00533). In words: compounds binding epidermal growth factor receptor – biochemical, small-molecule microarray, 635 nm fluorescence, primary screen (AID 1104).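 Note: score merges 667 nm emission intensity with spot signal to noise over triplicate slides.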 Conditions: EGFR binding, higher = more signal.
Assay [8] has as its target Follistatin-related protein 3 (Homo sapiens) (UniProt O95633). Put plainly: compounds binding follistatin-related protein 3 – biochemical, small-molecule microarray, 635 nm fluorescence, primary screen (AID 1105).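 Note: score merges emission near 667 nm and signal to noise per printed spot across three slides.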 The conditions noted are these: FSTL3 binding, higher = more signal.
The target in assay [9] is Dickkopf-related protein 1 (Homo sapiens) (UniProt O94907). Put plainly: small molecules binding DKK1 protein – biochemical, small-molecule microarray, 635 nm fluorescence scan, primary screen (AID 1106).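 Note: score merges emission near 667 nm with signal to noise over three replicate slides.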 The conditions noted are these: higher = more signal.
Sequence of Dickkopf-related protein 1 (Homo sapiens) (O94907 whole entry, looked up): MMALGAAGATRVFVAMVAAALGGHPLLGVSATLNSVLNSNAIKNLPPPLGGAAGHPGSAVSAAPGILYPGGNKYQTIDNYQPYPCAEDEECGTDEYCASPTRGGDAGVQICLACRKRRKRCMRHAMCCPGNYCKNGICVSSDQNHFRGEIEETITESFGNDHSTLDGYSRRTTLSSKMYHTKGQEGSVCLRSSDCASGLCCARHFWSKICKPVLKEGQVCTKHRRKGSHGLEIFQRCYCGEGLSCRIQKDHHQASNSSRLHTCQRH
The test system of assay [10] is Inhibin beta A chain (activin A). Put plainly: small molecules binding activin A – biochemical, small-molecule microarray, 635 nm fluorescence scan, primary screen (AID 1107).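 Note: mouse activin A protein probed at 4.33 µg/mL on printed slides; score merges bound-protein fluorescence near 667 nm with spot signal-to-noise.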 Conditions: INHBA, higher = more signal.
Assay [11] has as its system Human papillomavirus type 1a protein E7 (residues 44-93). Put plainly: small molecules binding HPV E7 44-93 – biochemical, small-molecule microarray, residues 44-93, 635 nm fluorescence, primary screen (AID 1108).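 Note: E7 fragment applied at 1 µg/mL in TBST for 1 h at 4 C; score combines spot fluorescence with its signal to noise ratio.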 Conditions: fluorescence 635 nm, higher = more signal.
Assay [12] is described as follows: hepatitis C replication reporter changes, two-sided – Huh7 cells, luciferase reporter, HCV replication inhibitor project, primary screen (AID 1109).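 Note: huh7 hepatoma cells harbouring a luciferase neomycin HCV replicon reporter; luciferase luminescence as measure of HCV replicon replication; test concentration not given here.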 The conditions noted are these: Huh7 HCV replicon luciferase reporter, 48 h; higher = more signal.
The target in assay [13] is Left-right determination factor 2 (Homo sapiens) (UniProt O00292). In words: small molecules binding LEFTY2 protein – biochemical, small-molecule microarray, 635 nm fluorescence scan, primary screen (AID 1110). Conditions: higher = more signal.
Sequence of Left-right determination factor 2 (Homo sapiens) (O00292 whole entry, looked up): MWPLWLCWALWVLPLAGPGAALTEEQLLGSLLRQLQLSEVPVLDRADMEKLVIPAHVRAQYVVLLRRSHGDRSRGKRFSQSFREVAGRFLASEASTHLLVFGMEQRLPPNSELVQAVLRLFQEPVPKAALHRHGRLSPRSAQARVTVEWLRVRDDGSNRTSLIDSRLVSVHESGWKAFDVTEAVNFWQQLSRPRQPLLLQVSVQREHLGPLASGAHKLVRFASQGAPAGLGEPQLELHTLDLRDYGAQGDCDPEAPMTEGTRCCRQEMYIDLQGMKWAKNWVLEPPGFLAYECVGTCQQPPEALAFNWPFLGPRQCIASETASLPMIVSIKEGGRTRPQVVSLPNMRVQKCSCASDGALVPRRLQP
Assay [14] deals with Calmodulin-1 (Homo sapiens) (UniProt P0DP23). In words: small molecules binding calmodulin-1 with EGTA – biochemical, small-molecule microarray, Cy5-labelled CALM1, profiling panel (AID 1111).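 Note: labelled calmodulin applied in Tris saline Tween buffer holding calcium plus EGTA and DTT.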 Conditions: Cy5-CALM1 binding fluorescence, higher = more signal.
The target is the same in assay [15]. Put plainly: small molecules binding Ca-loaded calmodulin-1 – biochemical, small-molecule microarray, Cy5-labelled CALM1, plus calcium, artefact control for SMM control-protein annotation, profiling panel (AID 1112).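 Note: score merges spot fluorescence with signal to noise from triplicate slides.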 The conditions noted are these: Cy5-CALM1 binding fluorescence, higher = more signal.
Assay [16] can be described thus: probe aWnt5a binding to arrayed compounds – biochemical, biotinylated probe, 635/667 nm fluorescence, primary screen (AID 1113).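 Note: score merges 667 nm fluorescence intensity with signal-to-noise per printed feature.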 Conditions: small-molecule microarray, higher = more signal.
The nature of assay [17]: probe aShh binding to arrayed compounds – biochemical, biotinylated probe, 635/667 nm fluorescence, primary screen (AID 1114).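 Note: probe is biotin-labelled aShh protein from a stem cell growth factor screen; measures binding of labelled protein to compounds printed on the slide; score merges feature fluorescence at 667 nm with signal-to-noise.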 Conditions: small-molecule microarray, higher = more signal.
Assay [18] in a line: probe aNog binding to arrayed compounds – biochemical, biotinylated probe, 635/667 nm fluorescence, primary screen (AID 1115).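 Note: probe is biotinylated aNog protein used at 0.15 µg/mL for 1 h at 4 C; z-score combines 667 nm fluorescence of each spot with its signal to noise.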 The conditions noted are these: small-molecule microarray, higher = more signal.
For assay [19], the target named is Torsin-1A-interacting protein 1 (Homo sapiens) (UniProt Q5JTV8). Put plainly: compound microarray binding of lysate hLAP1 – cell lysate, small-molecule microarray, COS7 lysate, 635/667 nm fluorescence, primary screen (AID 1116). The conditions noted are these: 635 nm fluorescence, higher = more signal.
Sequence of Torsin-1A-interacting protein 1 (Homo sapiens) (Q5JTV8 whole entry, looked up): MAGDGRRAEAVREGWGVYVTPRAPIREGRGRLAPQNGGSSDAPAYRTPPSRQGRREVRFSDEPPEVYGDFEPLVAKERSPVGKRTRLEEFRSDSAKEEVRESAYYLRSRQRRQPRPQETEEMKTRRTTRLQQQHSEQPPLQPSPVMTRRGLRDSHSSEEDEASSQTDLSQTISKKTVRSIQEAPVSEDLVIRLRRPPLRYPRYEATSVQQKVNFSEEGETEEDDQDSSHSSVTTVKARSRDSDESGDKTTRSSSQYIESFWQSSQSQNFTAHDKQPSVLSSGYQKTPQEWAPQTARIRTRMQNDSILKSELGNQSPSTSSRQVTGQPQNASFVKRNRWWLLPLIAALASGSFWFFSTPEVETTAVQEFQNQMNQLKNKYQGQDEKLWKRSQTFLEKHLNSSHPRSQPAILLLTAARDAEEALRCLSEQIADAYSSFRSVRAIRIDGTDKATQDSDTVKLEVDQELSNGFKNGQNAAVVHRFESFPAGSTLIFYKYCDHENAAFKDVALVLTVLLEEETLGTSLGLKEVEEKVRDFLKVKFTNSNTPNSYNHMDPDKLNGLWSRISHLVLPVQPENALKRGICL
For assay [20], the target named is Alpha-bungarotoxin (Bungarus multicinctus) (UniProt P60615). Put plainly: compounds binding labelled alpha-BTX control protein – biochemical, small-molecule microarray, Alexa647 label, 635/667 nm fluorescence, artefact control for SMM control protein annotation, profiling panel (AID 1117). The conditions noted are these: alpha-BTX-A647 binding fluorescence, higher = more signal.
Sequence of Alpha-bungarotoxin (Bungarus multicinctus) (P60615 whole entry, looked up): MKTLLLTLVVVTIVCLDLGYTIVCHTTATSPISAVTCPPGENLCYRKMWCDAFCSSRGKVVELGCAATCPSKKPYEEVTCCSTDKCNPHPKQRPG

The source made the active and inactive calls.

This is an account of results in PubChem BioAssay.

Sequence of Epidermal growth factor receptor (Homo sapiens) (P00533 whole entry, looked up): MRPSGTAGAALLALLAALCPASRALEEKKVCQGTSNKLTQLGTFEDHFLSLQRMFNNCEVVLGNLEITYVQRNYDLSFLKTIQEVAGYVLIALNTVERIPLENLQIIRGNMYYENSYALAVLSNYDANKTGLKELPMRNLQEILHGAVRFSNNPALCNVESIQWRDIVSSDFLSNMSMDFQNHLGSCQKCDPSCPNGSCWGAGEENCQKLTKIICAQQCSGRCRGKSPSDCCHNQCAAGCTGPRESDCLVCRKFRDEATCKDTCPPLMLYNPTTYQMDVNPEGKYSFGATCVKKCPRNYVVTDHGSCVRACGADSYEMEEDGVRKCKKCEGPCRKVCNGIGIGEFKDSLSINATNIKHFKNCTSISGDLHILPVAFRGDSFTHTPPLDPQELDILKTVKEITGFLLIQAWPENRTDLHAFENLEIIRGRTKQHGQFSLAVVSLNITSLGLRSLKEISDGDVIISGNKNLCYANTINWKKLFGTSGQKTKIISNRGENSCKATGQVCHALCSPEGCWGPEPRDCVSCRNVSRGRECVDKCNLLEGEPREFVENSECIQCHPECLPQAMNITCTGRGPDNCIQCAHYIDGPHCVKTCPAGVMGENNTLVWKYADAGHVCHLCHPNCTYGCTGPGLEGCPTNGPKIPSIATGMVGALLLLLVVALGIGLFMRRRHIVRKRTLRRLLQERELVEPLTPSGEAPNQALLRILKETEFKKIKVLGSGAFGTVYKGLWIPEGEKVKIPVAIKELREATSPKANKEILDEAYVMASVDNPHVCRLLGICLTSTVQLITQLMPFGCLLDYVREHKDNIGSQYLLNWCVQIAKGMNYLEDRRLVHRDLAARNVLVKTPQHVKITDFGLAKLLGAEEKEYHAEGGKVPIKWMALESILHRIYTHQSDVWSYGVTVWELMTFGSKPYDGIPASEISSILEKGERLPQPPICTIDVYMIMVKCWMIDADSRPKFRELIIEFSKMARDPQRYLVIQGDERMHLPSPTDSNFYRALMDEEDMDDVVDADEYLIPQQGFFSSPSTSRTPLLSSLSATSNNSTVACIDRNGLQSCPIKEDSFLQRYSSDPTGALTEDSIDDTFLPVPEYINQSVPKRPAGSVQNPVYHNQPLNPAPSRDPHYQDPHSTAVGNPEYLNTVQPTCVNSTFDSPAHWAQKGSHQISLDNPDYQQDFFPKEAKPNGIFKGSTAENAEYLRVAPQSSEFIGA
Sequence of Follistatin-related protein 3 (Homo sapiens) (O95633 whole entry, looked up): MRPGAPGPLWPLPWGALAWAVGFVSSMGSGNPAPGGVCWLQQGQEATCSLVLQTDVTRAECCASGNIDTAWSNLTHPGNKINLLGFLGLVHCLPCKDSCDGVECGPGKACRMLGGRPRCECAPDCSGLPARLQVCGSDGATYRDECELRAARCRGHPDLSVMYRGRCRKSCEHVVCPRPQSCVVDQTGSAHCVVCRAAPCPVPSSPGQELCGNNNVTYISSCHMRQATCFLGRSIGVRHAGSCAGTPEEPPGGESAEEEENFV

For `COc1ccc(NC(=O)O[C@H]2[C@@H]3OC(=O)[C@H](Cc4cccc(Br)c4)C/C=C/C[C@@H](Cc4cccc(Br)c4)C(=O)O[C@H]3[C@@H](OC)O[C@@H]2CO)cc1`, the composite z-score in [1] was 1.31; in assay [2], 0.13; in assay [3], 0.387; in [5], 0.638; in assay [6], 0.475; in assay [7] it was 0.4. Further, the composite z-score in [8] worked out at 0.324; in assay [9], 0.142; in assay [10], 0.735; in assay [11], 0.277; in assay [13] it was 0.601; in assay [14], 0.492. For the same compound, the composite z-score was -0.062 in [15]; -0.027 in assay [16]; 0.235 in [17]; 0.325 in assay [18]; 0.882 in [19]; 0.526 in assay [20]. Besides, the z-score in assay [4] was 0.044 (inactive); in assay [12] it was 0.714.
Turning to `COCCOC(=O)N1C(=O)[C@@]2(c3cc(C#CC4=CCCCC4)ccc31)[C@H](c1ccc(O)cc1)N1[C@H](c3ccccc3)[C@H](c3ccccc3)OC(=O)[C@H]1[C@@H]2C(=O)NC[C@H](O)c1ccccc1`, the composite z-score in assay [1] came to 0.535; in [2] it was 0.0353; in assay [3] it was 0.129; in assay [5], 1.12; in [6], 0.348; in [7], 0.462. Moreover, the composite z-score in [8] was determined as 1.17; in assay [9] it was 0.557; in assay [10], 0.528; in assay [11], 1.39; in assay [13] it was 0.623; in [14], 0.713. Moreover, the composite z-score in [15] is 0.135; in assay [16], 0.0324; in [17] it was 0.296; in assay [18] it was -0.614; in [19] it was 1.39; in assay [20], 0.791. Further, the z-score in [4] is -0.586 (inactive); in assay [12] it was -1.66.
With `CCCC=C(CCC)[C@@H](NC(=O)CCc1ccccc1)c1ccc(C(F)(F)F)cc1`, the composite z-score in [1] worked out at 1.08; in [2], 0.256; in [3], 0.995; in assay [5] it was 0.527; in [6] it was 1.28; in assay [7] it was 0.0694. In addition, the composite z-score in [8] is 0.574; in assay [9], -0.429; in assay [10], 0.724; in [11] it was 1.36; in assay [13], -0.203; in assay [14], 1.58. The composite z-score is 1.03 in assay [15]; 0.451 in assay [16]; 0.93 in assay [17]; 0.555 in [18]; 1.11 in assay [19]; 1.23 in assay [20]. Besides, the values for the z-score in assay [4] and in assay [12] were -1.57 (inactive) and -1.51, respectively.
In the case of `C=C(C(=O)CC[C@@H](OC(=O)c1ccccc1-c1ccccc1C(=O)O)c1ccccc1OCCO)C(C)C`, the composite z-score in assay [1] was 1.07; in assay [2] it was -0.232; in assay [3] it was -0.463; in assay [5] it was 1.53; in [6], 0.645; in [7], 0.354. The composite z-score is 1.38 in [8]; 0.73 in [9]; 1.26 in [10]; 1.38 in assay [11]; 0.355 in assay [13]; 0.0583 in assay [14]. The composite z-score in assay [15] was -0.7; in [16] it was -0.0405; in assay [17] it was 0.232; in assay [18], -0.409; in assay [19], 0.202; in [20] it was 1.05. Besides, the figures for the z-score in [4] and in assay [12] were 1.58 (inactive) and -2.63, respectively.
Take `CCCNC(=O)[C@@]1(Sc2ccc(C)cc2)CC(=O)N(C(C)C)[C@@H]1c1ccc(CO)cc1I`: the composite z-score was 0.0404 in assay [1]; 0.832 in assay [2]; 1.37 in [3]; -0.72 in assay [5]; -1.33 in assay [6]; -1.71 in assay [7]. Moreover, the composite z-score in assay [8] was -1.35; in assay [9] it was -2.76; in assay [10], 0.448; in assay [11], -0.593; in assay [13], -1.7; in assay [14], 1.31. Also, the composite z-score was 0.944 in assay [15]; -0.178 in assay [16]; -0.0553 in assay [17]; 0.909 in [18]; 0.669 in assay [19]; -0.432 in assay [20]. The results for the z-score in assay [4] and in assay [12] were -0.0862 (inactive) and -2.03, respectively.
